Screens from PubChem.
A selection: hits, their analogues and other compounds. The true share with any hit is near 3.5%.
BoNT-A LC inh2: inhibitors of Botulinum neurotoxin A light chain protease; multiplex microsphere protease substrate cleavage, flow cytometry; inhibition, % at 10 µM; hit rate 0.17% among 360,000; further: plate controls were buffer without enzyme for full effect and enzyme alone for no effect
Anthrax LF prot: blocks Bacillus anthracis lethal factor protease; P15917; multiplex microsphere protease cleavage assay, LF; inhibition, % at 10 µM; hit rate 0.12% among 360,000; AID 588501; further: plate controls were buffer without enzyme for full effect and enzyme alone for no effect
Autofluor counter: flagged as autofluorescent in microsphere protease counterscreen. fluorescence intensity (no concentration beside the values). compound autofluorescence counterscreen, microsphere flow cytometry; active compounds read high. AID 624483. hit rate 3.1% among 360,000; in the data active means fluorescence intensity above about 16000; inconclusive means no clear call, values can overlap the other calls
BoNT-F LC inh: inhibitors of Botulinum neurotoxin F light chain protease; Multiplex microsphere protease cleavage assay, flow cytometry; inhibition, % at 10 µM; hit rate 0.22% among 360,000; AID 588497; in the data active means inhibition above about 35%, passing the limit was not always enough; inconclusive means no clear call, values can overlap the other calls; further: plate controls were buffer without enzyme for full effect and enzyme alone for no effect
The depositor's hits bear a star; ? = inconclusive. Unless noted, no stated cut-off is given here; in the data, active means inhibition above about 30%; inconclusive means no clear call, values can overlap the other calls; inactive means below that.

SMILES	BoNT-A LC inh2	Anthrax LF prot	Autofluor counter	BoNT-F LC inh
CS(=O)(=O)N(CC(=O)Nc1ccc(S(=O)(=O)N2CCOCC2)cc1)c1ccccc1Br	0	3	3571	0
COc1cc(C(=O)N(Cc2ccco2)Cc2cc3ccccc3[nH]c2=O)cc(OC)c1OC	?	-1	23180*	-4
Clc1ccccc1Cn1nnc2c(N3CCCC3)ncnc21	-1	-2	23668*	-2
CCC(CC)NC(=O)COC(=O)c1ccc(NS(=O)(=O)c2ccc3c(c2)OCCO3)cc1	?	-5	23057*	-6
O=C(Nc1ccccc1Cl)C1CC(=O)N(Cc2ccco2)C1 (stereo not drawn)	0	1	3058	-4
CCC1(CC)C(=O)NC(=O)NC1=Nc1cccc(OC)c1	0	3	4728	22
COc1ccc(C(C(=O)NCC2CCCO2)N(C(=O)CNC(=O)c2ccco2)c2cc(C)ccc2C)cc1OC (stereo not drawn)	0	6	3709	14
O=C(NCc1ccccn1)c1cccc([N+](=O)[O-])c1	-2	2	24684*	-3
O=C(Nc1ccc2oc(-c3ccncc3)nc2c1)c1cccs1	0	1	3262	9
CCN(CC)S(=O)(=O)c1cc(C(=O)Nc2cccnc2)ccc1Cl	0	-2	11204	-1
Nc1ccn(CC(=O)N[C@H](CO)Cc2c[nH]c3ccccc23)c(=O)n1	0	0	3737	-6
COc1cc(C(C)=O)ccc1OC(=O)c1cc2cccc(OC)c2oc1=O	1	2	4568	0
O=C(c1cccc(F)c1)N1CCN(c2cc(N3CCCCC3)c(F)cc2[N+](=O)[O-])CC1	3	1	20200*	1
COC(CNS(=O)(=O)c1cc2c3c(c1)CCN3C(=O)CC2)OC	-1	-1	5174	1
COc1ccc(C(=O)NCCNC(C)=O)cc1S(=O)(=O)NCc1ccc(Cl)cc1	-1	-2	19992*	-6
COc1cccc(-c2nn3c(-c4cccc(C)c4)nnc3s2)c1	-4	-4	17527*	-7
Cc1ccc2nc3c(cc(C(N)=S)c(=N)n3CCCOC(C)C)c(=O)n2c1	45*	13	13411	-9
CC(C)(C)OC(=O)N(CCc1ccccc1)Cc1cccc(OCc2cccc(NC(=O)C3CC3)c2)c1	0	-10	3869	-3
CCOCC(=O)Nc1c(C(=O)Nc2ccc(OC)cc2OC)oc2ccccc12	?	-1	24944*	-1
CCc1ccccc1NC(=O)COc1cccc(-n2cnnn2)c1	0	4	3834	-22
COCCN(C(=S)Nc1ccc(OC)c(Cl)c1)C1CCN(C(C)=O)CC1	0	-5	2908	-3
Cn1c(-c2cc3ccc(OC(=O)C(C)(C)C)cc3oc2=O)nc2ccccc21	0	0	16715*	1
C=C(C)CSc1nnc(-c2cccc(Cl)c2)n1N	4	-3	21220*	5
CCn1c(COc2ccc(=O)n(-c3ccccc3)n2)nnc1SCc1ccc(OC)cc1	0	-7	9400	-2
CCN(Cc1ccccc1)C(=O)Cn1c(=O)n(CC(=O)NCc2ccco2)c(=O)c2sccc21	0	-9	21886*	1
SMILES	BoNT-A LC inh2	Anthrax LF prot	Autofluor counter	BoNT-F LC inh
CN1C(=O)C(=Cc2ccc(N3CCCCC3)o2)C(=O)N(C)C1=S	7	9	9734	100*
Cc1ccsc1C=Nc1ccc(O)cc1	0	-3	16460*	-2
CC1(C(=O)NC2CCCCCCC2)CCC(=O)N1Cc1cccs1 (stereo not drawn)	0	-2	16346*	2
CC1CC(=O)Nc2cc([N+](=O)[O-])ccc2N1 (stereo not drawn)	-1	1	4563	5
O=c1[nH]c(SCc2ccccc2Cl)nc2c1CCCC2	-1	1	20115*	-3
COc1cccc(C(=O)CN(C(=O)c2ccc(Cl)c(Cl)c2)N2C(=O)C3CCCCC3C2=O)c1 (stereo not drawn)	-2	-3	17192*	-3
CC(=NCc1cccnc1)c1c(O)n(-c2ccccc2)c(=O)[nH]c1=O	-2	-3	20066*	-4
COC(=O)c1sc2ccccc2c1C(=O)OC	?	4	22728*	4
CCN(CC)c1ccc(C2C(C(=O)OC)=C(C)NC(C)=C2C(=O)OC)cc1	1	-3	22496*	2
CCNc1nc(CC)nc2c1oc1ccccc12	4	-10	21864*	5
O=C(CCS(=O)(=O)c1ccccc1)N(CCCN1CCOCC1)c1nc2ccc(F)cc2s1	-1	-5	6223	10
O=C(COc1ccccc1)Nc1cccc(-c2nc3ccccc3[nH]2)c1	0	0	1958	-3
O=C(CCCCCN1C(=O)c2ccccc2C1=O)Nc1nccs1	2	1	21980*	2
Cc1ccc(NC(=O)COc2ccc(/C=N/NC(=O)CSCc3ccccc3)cc2)cc1	0	0	22872*	-1
CCCCn1c(O)c(C(CC)=NCc2cccnc2)c(=O)[nH]c1=O	0	0	22114*	1
